Screening results: PubChem, National Center for Advancing Translational Sciences (NCATS)
Rows were chosen to be rich in hits. Some 7.9% of all compounds tested hit in one or more screens of this group.
HT1080-NT tox: qHTS for induction of synthetic lethality in tumor cells producing 2HG: qHTS for the HT-1080-NT fibrosarcoma cell line; 360,000 compounds, 1.6% hits; AID 686970, 2013; Potency, µM (top dose mostly 46.1 µM), usual class: cytotoxic; HT-1080-NT fibrosarcoma viability, CellTiter-Glo ATP luminescence, 48 h;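 also: NT is the 2HG producing partner of a matched IDH1 knockdown line; nearly all actives have a fitted effect of over 55% in size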
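HT-1080-NT; 750 cells/well; 5% FBS RPMI; 48 h compound, 37 degrees C; CellTiter-Glo luminescence; curve fitting and curve-class assignment.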
KB-V1 MDR tox: qHTS assay for MDR1-selective chemotherapeutics: Primary screen using the drug-selected MDR subline cells KB-V1. KB-V1 MDR cells viability, CellTiter-Glo, 72 h. 400,000 compounds, 3.4% hits. Potency, µM (highest dose often 46.1 µM), actives largely listed as cytotoxic. AID 1347076, 2019; also: nearly all actives have a fitted effect of over 60% in size
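Cytotoxicity via CellTiter-Glo luminescence after 72 h compound exposure at 37 degrees C. Cells: drug-selected KB-V1 line, DMEM phenol-red free plus 10% FBS. Compounds tested at multiple concentrations; normalized data fitted to concentration-effect curves.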
MCF10A rereplic: A quantitative high throughput screen for small molecules that induce DNA re-replication in MCF 10a normal breast cells | MCF 10A DNA re-replication, Hoechst nuclear intensity, 48 h | Potency, µM (highest dose often 46.1 µM), actives largely listed as activators | 350,000 compounds, 2.9% hits; also: nearly all actives have a fitted effect of over 50% in size
HT1080 IDH1KD tx: qHTS for induction of synthetic lethality in tumor cells producing 2HG: qHTS for the HT-1080-IDH1KD cell line; HT-1080 IDH1 knockdown viability, ATP luminescence, 48 h; Potency, µM (titrated, usually from 46.1 µM), actives largely listed as cytotoxic; 360,000 compounds, 2% hits
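After a 2 h attachment period, IDH1KD HT-1080 cells took pin-transferred compound for 48 h at 37 °C; ATP-based luminescence after 10 min room-temperature reagent incubation reported viability.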
SW480 rerep: A quantitative high throughput screen for small molecules that induce DNA re-replication in SW480 colon adenocarcinoma cells. 340,000 compounds, 1.8% hits. Potency, µM (titrated, usually from 46.1 µM), usual class: activators. SW480 DNA re-replication, Hoechst DNA content imaging, 48 h; also: nearly all actives have a fitted effect of over 55% in size
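First, 250 cells per well were seeded. Next, compound or vehicle (23 nL) was pinned in, plates sat 48 hr at 37 C. Finally Hoechst was added for 40 min before fluorescence scanning.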
KB-3-1 cytotox: qHTS assay for MDR1-selective chemotherapeutics: Primary screen using the parental adenocarcinoma cell KB-3-1. 400,000 compounds, 1.4% hits. KB-3-1 viability, CellTiter-Glo ATP luminescence, 72 h. AID 1347075, 2019. Potency, µM (top dose mostly 46.1 µM), actives largely listed as cytotoxic; also: nearly all actives have a fitted effect of over 60% in size
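Using CellTiter-Glo luminescence, growth of non-resistant KB-3-1 adenocarcinoma cells is assessed 72 h after pin-tool compound addition at 37 °C. Normalized responses across the concentration series yield fitted curves.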
Of the large screens only hits and unclear results are named; the others gave an inactive call. Calls follow the shape of the dose curve; as a rule, active = well fitted curve in the direction sought with a large enough effect; inconclusive = small, poorly fitted or top-dose-only effect, or another doubt; inactive = no such curve, though single readings can be large; an effect the other way counts as inactive or inconclusive.

Cc1ccc(C(=O)NCCSc2c[nH]c3ccccc23)cc1C	none (no result: HT1080-NT tox, MCF10A rereplic, HT1080 IDH1KD tx, SW480 rerep)
COc1cccc(C(c2c(N)[nH]c(=S)[nH]c2=O)c2c(N)[nH]c(=S)[nH]c2=O)c1	SW480 rerep 5.2µM
CCN(CC)CCN1CCn2c3c(c4cc(C)ccc42)CCCC31 (centres undefined)	HT1080-NT tox inconclusive, MCF10A rereplic 4.1µM, SW480 rerep 15µM
COc1ccccc1CNc1ncnc2sccc12	HT1080-NT tox inconclusive, KB-V1 MDR tox 5.17µM, KB-3-1 cytotox inconclusive
COC(=O)c1c(NC(=O)c2ccc(N(C)S(=O)(=O)c3ccc(C)cc3)cc2)sc2c1CCCC2	MCF10A rereplic 5.8µM, SW480 rerep inconclusive
CCc1cccc2c(C(=O)CCl)c[nH]c12	HT1080-NT tox inconclusive, MCF10A rereplic 23µM, HT1080 IDH1KD tx 15µM, SW480 rerep inconclusive
CCn1ccnc1C(O)c1ccccc1OC (centres undefined)	MCF10A rereplic 13µM, SW480 rerep 18µM
OC(CNCC1CCCO1)Cn1c2ccc(Cl)cc2c2cc(Cl)ccc21 (centres undefined)	HT1080-NT tox 26µM, KB-V1 MDR tox inconclusive, MCF10A rereplic inconclusive, HT1080 IDH1KD tx inconclusive, KB-3-1 cytotox inconclusive
COc1ccc(OCCCn2cc(/C=C3/C(=N)N4C=C(C)SC4=NC3=O)c3ccccc32)cc1	KB-V1 MDR tox 10µM
Cc1ccc(Cn2nnc3c(=O)n(CC(=O)NCc4ccccc4)cnc32)cc1	HT1080-NT tox inconclusive, MCF10A rereplic 9.2µM, HT1080 IDH1KD tx inconclusive, SW480 rerep 9.2µM, KB-3-1 cytotox inconclusive
COc1cc(C=O)cc(OC)c1[N+](=O)[O-]	none (no result: HT1080-NT tox, MCF10A rereplic, HT1080 IDH1KD tx, SW480 rerep)
CC(=O)NC(c1ccccc1)c1nc(-c2ccccc2)cs1 (centres undefined)	HT1080-NT tox inconclusive (no result: MCF10A rereplic, SW480 rerep)
Fc1cccc(Cl)c1CSc1ccc(-c2cccnc2)nn1	MCF10A rereplic 23µM
CN(C)c1ccc(Nc2nc(N)c3ccccc3n2)cc1	HT1080-NT tox inconclusive, KB-V1 MDR tox inconclusive, HT1080 IDH1KD tx inconclusive, KB-3-1 cytotox inconclusive
COc1ccc(CNC(=O)CN(C)c2nn3c(=O)cc(C)nc3s2)cc1	none (no result: HT1080-NT tox, MCF10A rereplic, HT1080 IDH1KD tx, SW480 rerep)
COc1ccc2c(c1)-c1c(ssc1=S)C(C)(C)N2S(=O)(=O)c1ccc(C)cc1	HT1080-NT tox inconclusive, KB-V1 MDR tox 5.8µM, MCF10A rereplic 5.2µM, HT1080 IDH1KD tx 6.5µM, SW480 rerep 7.3µM, KB-3-1 cytotox inconclusive
Cc1cccc(S(=O)(=O)c2c(N)n(/N=C/c3ccco3)c3nc4ccccc4nc23)c1	KB-V1 MDR tox 3.7µM, MCF10A rereplic inconclusive
CCOC(=O)c1c(NC(=O)CSc2nncs2)sc(C)c1-c1ccccc1	KB-V1 MDR tox 7.3µM, MCF10A rereplic 7.3µM, HT1080 IDH1KD tx inconclusive, KB-3-1 cytotox inconclusive
Cc1cc(CN2CCCC(C(=O)Nc3cccc(-n4cccn4)c3)C2)cc(C)c1O (centres undefined)	HT1080 IDH1KD tx inconclusive
CCCCN1C(=O)C(O)=C(C(C)=O)C1c1ccccc1 (centres undefined)	none
CCOc1ccc(CCNC(=O)c2ccc(C)c(-n3c(C)nc4cccnc43)c2)cc1OCC	none (no result: HT1080-NT tox, MCF10A rereplic, HT1080 IDH1KD tx, SW480 rerep)
CC(=O)Nc1cccc(-c2ccnc3c2CC(C)(C(=O)Nc2ccccc2)O3)c1 (centres undefined)	none (no result: MCF10A rereplic, SW480 rerep)
CCCCC(=O)N1CCc2cc(OC)c(OC)cc2C1COc1ccc(OC)cc1 (centres undefined)	KB-V1 MDR tox inconclusive (no result: HT1080-NT tox, MCF10A rereplic, HT1080 IDH1KD tx, SW480 rerep)
COc1ccc(CCNC(=O)CSc2nnc(-c3ccccc3)o2)cc1OC	KB-V1 MDR tox 21µM
COc1ccc(N/C=C2/Sc3ccccc3NC2=O)cc1	none
CCOc1ccccc1N1CC(O)=C(c2nc3ccccc3s2)C1=N	HT1080-NT tox 2.8µM, KB-V1 MDR tox inconclusive, HT1080 IDH1KD tx 2.8µM, KB-3-1 cytotox 9.2µM
